From PubChem BioAssay
ATG4B inhibitor – ATG4B (human) cysteine protease inhibition. Q9Y4P1. inhibition, % at 8.33 µM. AID 504462. hit rate 0.51% among 340,000. ATG4B cleavage of LC3-PLA2, NBD-HPC fluorescence, 1 h; in the data active = inhibition above about 40%
Calb FLC – C. albicans growth modulation with fluconazole; C. albicans CaCi-2 (fluconazole-resistant clinical isolate) + fluconazole, Alamar Blue growth, 48 h; growth inhibition, % (no concentration beside the values); hit rate 0.57% among 300,000; AID 1979;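 active = growth inhibition above about 58% in most replicates, limit read from the data, passing the limit was not always enough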;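 note: all wells also contain fluconazole at 8 µg/ml as a sub-toxic cotreatment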
NadD block – NadD (S. aureus) enzyme inhibition. AID 602399. hit rate 0.78% among 360,000. purified NadD enzyme, colorimetric absorbance read-out. inhibition, % at 20 µM; in the data active = inhibition above about 26%
Mot1-301 SUMO – SUMOylation pathway inhibition by Mot1-301 growth rescue. S. cerevisiae Mot1-301 growth rescue, ATP luminescence, 38.5C; percent above DMSO median, 100 means doubled. growth rescue, % at 18.8 µM. hit rate 1% among 320,000. AID 2716;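 active = every valid replicate shows activation above 250% relative to neutral control wells; inactive = the rest, any valid replicate at or below 250%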
FAS TE block – inhibitors of human fatty acid synthase thioesterase domain; inhibition, % at 15 µM; hit rate 0.67% among 360,000; recombinant FAS-TE, OMFH fluorogenic substrate, fluorescence endpoint; P49327;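 active = compounds whose normalised, plate-corrected inhibition of enzyme fluorescence in the single-dose primary screen is 50% or more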
Target sequence (P49327 whole entry, looked up, the tested form may be a part): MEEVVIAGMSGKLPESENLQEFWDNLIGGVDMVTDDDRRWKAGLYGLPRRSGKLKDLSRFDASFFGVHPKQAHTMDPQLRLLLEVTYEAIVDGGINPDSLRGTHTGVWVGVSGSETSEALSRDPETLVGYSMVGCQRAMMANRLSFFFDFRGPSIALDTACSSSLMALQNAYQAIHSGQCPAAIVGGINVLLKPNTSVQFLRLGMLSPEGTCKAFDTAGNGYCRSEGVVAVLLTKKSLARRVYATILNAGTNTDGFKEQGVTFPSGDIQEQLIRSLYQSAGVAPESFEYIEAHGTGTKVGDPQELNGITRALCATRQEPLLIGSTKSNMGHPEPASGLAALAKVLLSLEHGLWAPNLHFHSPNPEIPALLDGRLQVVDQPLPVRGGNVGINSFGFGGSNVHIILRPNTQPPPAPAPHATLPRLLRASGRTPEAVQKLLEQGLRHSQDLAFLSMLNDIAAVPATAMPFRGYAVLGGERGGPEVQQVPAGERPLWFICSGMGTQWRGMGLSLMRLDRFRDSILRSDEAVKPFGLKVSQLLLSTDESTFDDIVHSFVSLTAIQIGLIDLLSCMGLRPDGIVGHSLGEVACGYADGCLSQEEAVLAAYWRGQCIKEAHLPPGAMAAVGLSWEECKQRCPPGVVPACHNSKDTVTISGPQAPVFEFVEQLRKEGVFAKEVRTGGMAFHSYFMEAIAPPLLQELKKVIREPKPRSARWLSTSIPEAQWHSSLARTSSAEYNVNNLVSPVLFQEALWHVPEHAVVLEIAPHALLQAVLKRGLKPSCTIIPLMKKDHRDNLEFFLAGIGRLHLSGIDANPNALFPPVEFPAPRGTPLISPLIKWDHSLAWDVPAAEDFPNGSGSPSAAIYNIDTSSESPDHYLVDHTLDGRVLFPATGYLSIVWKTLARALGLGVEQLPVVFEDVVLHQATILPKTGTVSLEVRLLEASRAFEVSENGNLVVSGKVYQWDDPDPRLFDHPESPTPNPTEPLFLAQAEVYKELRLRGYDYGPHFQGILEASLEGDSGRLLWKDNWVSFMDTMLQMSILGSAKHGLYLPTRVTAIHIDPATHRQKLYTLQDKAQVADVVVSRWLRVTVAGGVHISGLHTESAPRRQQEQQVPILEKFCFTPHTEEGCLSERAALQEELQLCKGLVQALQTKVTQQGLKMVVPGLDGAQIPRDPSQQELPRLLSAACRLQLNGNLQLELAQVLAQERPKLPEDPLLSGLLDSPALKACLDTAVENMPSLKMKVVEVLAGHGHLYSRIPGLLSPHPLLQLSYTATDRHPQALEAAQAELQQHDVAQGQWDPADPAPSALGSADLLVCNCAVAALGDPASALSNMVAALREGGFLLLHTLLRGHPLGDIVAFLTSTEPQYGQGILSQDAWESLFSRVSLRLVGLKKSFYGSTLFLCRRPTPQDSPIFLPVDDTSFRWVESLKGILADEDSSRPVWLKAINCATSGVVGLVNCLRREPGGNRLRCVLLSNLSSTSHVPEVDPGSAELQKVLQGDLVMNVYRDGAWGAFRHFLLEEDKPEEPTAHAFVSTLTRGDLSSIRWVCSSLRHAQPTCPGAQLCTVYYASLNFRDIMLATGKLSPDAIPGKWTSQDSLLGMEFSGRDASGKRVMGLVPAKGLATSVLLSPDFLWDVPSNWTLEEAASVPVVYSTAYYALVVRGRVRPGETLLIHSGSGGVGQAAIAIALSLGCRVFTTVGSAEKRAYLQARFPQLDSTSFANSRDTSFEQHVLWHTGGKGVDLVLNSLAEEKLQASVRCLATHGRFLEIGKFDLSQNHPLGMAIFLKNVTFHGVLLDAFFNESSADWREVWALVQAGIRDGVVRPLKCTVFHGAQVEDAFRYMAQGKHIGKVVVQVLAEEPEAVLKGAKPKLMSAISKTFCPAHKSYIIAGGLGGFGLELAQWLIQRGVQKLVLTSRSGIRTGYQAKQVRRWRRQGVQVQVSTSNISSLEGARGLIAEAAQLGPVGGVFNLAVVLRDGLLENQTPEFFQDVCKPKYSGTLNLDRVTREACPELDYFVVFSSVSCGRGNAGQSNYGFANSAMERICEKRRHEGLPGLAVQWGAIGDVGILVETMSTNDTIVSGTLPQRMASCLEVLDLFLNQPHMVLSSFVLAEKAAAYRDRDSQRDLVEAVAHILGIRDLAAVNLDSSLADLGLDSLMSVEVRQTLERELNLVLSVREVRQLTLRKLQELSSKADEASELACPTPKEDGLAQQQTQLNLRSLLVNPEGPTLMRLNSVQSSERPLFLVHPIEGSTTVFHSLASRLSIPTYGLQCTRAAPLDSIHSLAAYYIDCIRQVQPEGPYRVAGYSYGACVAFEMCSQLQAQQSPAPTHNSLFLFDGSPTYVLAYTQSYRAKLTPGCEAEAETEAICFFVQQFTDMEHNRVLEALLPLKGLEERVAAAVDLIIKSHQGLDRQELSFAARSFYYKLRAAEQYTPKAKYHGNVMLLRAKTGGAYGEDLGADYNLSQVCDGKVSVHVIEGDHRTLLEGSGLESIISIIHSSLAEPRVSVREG
NadD inh conf – NadD (S. aureus) inhibition, single concentration confirmation; inhibition, % at 20 µM; purified S. aureus NadD, colorimetric enzyme assay; hit rate 13% among 2,000; shares compounds with NadD block; in the data active = inhibition mostly above about 42%, no sharp cut-off; inactive = mostly below about 42%
A number is an active result; n = inactive; x = not tested or not shown; ! = not confirmed by another sample. An excerpt weighted towards active compounds, which were near 3.1% of everything screened.

SMILES | ATG4B inhibitor | Calb FLC | NadD block | Mot1-301 SUMO | FAS TE block | NadD inh conf
CC(C)C[C@@H](CN1CCCC1CN1C(=S)NC[C@@H]1Cc1ccc(O)cc1)N1C[C@H](Cc2ccc(O)cc2)N(CCc2ccccc2)C1=S (stereo not given in full) | x | x | 42.3 | x | n | n
O=C1CCC[C@@H]2[C@H]3CCC[N+]4([O-])CCC[C@@H](CN12)[C@@H]34 (stereo not given in full) | n | n | n | n | n | x
COc1ccc(NC(=O)c2c[nH]n3c(=O)cc(C4CCN(C(=O)OC(C)(C)C)CC4)nc23)cc1Cl | n | n | 29.0 | n | n | n
C=CCC(C(=O)Oc1c(C(C)(C)C)cc(C)cc1C(C)(C)C)c1ccccc1 (stereo not given) | n | x | n | n | n | x
COc1cccc(-c2cc(C(=O)Nc3nc4ccccc4s3)c3ccccc3n2)c1 | n | n | 35.8 | n | n | n
Cn1cnc(C(=O)NCc2ccc(CNC(=O)OC(C)(C)C)cc2)c1C(=O)NCc1ccc(CNC(=O)OC(C)(C)C)cc1 | n | x | 32.9 | n | n | n
Cc1ccc(-n2c(O)c(/C=N/Nc3ccc(S(=O)(=O)N4CCOCC4)cc3[N+](=O)[O-])c3ccccc3c2=O)c(C)c1 | n | n | 43.1 | n | n | n
Cc1ccc(S(=O)(=O)N2CCCCC2)cc1NC(=O)c1ccncc1 | n | x | n | x | n | x
Cc1ccc(Cn2c(=N)c(C(=O)NCc3ccco3)cc3c(=O)n4ccccc4nc32)cc1 | n | n | 43.2 | n | n | n
COc1ccccc1C(=O)NCC(=O)NCc1cc(=O)n(C)c(=O)n1C | n | n | 61.8 | n | n | n
Cc1ccc(C2(SCC(N)C(=O)O)c3ccccc3-c3ccccc32)cc1 (stereo not given) | n | x | 38.9 | x | n | 53.6
COc1ccc(N(CC(=O)N2CCN(C)CC2)S(=O)(=O)c2cc(C)ccc2OC)cc1Cl | n | n | n | n | n | x
CC1CCCC(C)N1c1nnc(NC(=O)c2cc(-c3ccc(Br)cc3)on2)s1 (stereo not given) | n | n | 41.1 | n | n | n
Cc1cccc(NC(=O)c2cc(NC(=O)c3ccccc3)ccc2N2CCCCC2)c1 | n | n | 32.2 | n | n | n
CCCN(CCC)C(=O)C(c1ccccc1)C1(O)CCCCC1 (stereo not given) | n | x | n | x | n | x
Oc1ccc(C[C@H]2CN([C@@H](Cc3ccc(O)cc3)CN3CCC[C@@H]3CN3C(=S)NC[C@@H]3Cc3ccccc3)C(=S)N2CCc2ccccc2)cc1 | x | x | 39.7 | x | n | n
O=C(Nc1ccc(S(=O)(=O)Nc2nccs2)cc1)c1cccc(N2C(=O)c3ccccc3C2=O)c1 | n | n | 39.3 | n | n | 58.4
CCn1c(SCC(=O)Nc2cccc(S(=O)(=O)N(C)c3ccccc3)c2)nnc1C1CC1 | n | x | n | n | n | x
COc1ccc(NC(=O)CSc2nc3c(cc2C#N)CN(C)CC3)cc1 | n | n | 30.4 | n | n | n
FC(F)(F)c1cc(-c2ccco2)nc(NCc2ccco2)n1 | n | n | 34.0 | n | n | n
O=C1NC[C@H](Cc2ccc(O)cc2)N(C[C@@H]2CCCN2C[C@H](Cc2ccccc2)N2C[C@H](Cc3ccccc3)N(CC3CCCCCC3)C(=O)C2=O)C1=O | x | x | 52.2 | x | n | n
Cc1ccc(Cl)cc1Nc1nc(-c2sc(NC(=O)C(C)(C)C)nc2C)cs1 | n | n | 33.6 | n | n | n
CCN(C(=S)NC(=O)c1ccco1)c1cccc2ccccc12 | n | x | n | n | n | x
CCCS(=O)(=O)NC(=O)C1(C)CCN(C(=O)Cc2ccc(OC)cc2)C1 (stereo not given) | x | x | n | x | n | x
Cc1ccc(N(O)C(=O)NCCCCNC(=O)N(O)c2ccc(C)cc2)cc1 | n | n | n | n | n | x
SMILES | ATG4B inhibitor | Calb FLC | NadD block | Mot1-301 SUMO | FAS TE block | NadD inh conf
CC(C)NC(=O)Nc1cccc2c1O[C@H](CN(C)C(=O)NC1CCCCC1)[C@@H](C)CN([C@H](C)CO)C2=O | n | x | n | n | n | x
CC(C)(Sc1ccc(CCN(CCCCC2CCCCC2)C(=O)NC2CCCCC2)cc1)C(=O)O | n | x | 46.3 | n | n | n
COc1ccccc1NS(=O)(=O)c1cc(NC(C)=O)ccc1N1CCCCC1 | n | n | n | n | n | x
Cc1ccc(Nc2nc3ccccc3nc2Nc2c(C)n(C)n(-c3ccccc3)c2=O)cc1 | n | n | 35.0 | n | n | n
Cc1cc(C)c2oc(C(=O)Nc3ccc(S(=O)(=O)Nc4nccs4)cc3)cc(=O)c2c1 | n | n | n | n | n | x
COc1ccc(C(=O)NCC(c2ccccc2)c2ccccc2)cc1S(=O)(=O)N1CCOCC1 | n | x | n | x | n | x
CC(C)n1c(/C=C/[C@H](O)C[C@H](O)CC(=O)O)c(-c2ccc(F)cc2)c2ccccc21 | n | x | n | n | n | x
N=c1c(S(=O)(=O)c2ccc(Br)cc2)cc2c(=O)n3ccccc3nc2n1C1CCCCC1 | n | n | 42.3 | n | n | n
COc1ccc(C2CC(c3cccs3)=NN2C(=O)CSc2nc3c(cnn3-c3ccccc3)c(=O)[nH]2)cc1 (stereo not given) | n | n | 40.3 | n | n | n
Cc1ccc(-c2csc(N3CCN(c4cc5c(cc4Cl)nc(-c4ccncc4)n5CCN4CCCCC4)CC3)n2)cc1 | n | n | 31.1 | n | n | n
COc1cc(C#Cc2c(-c3cncn3C)n(C)c3ccc(-c4ccc5[nH]ccc5c4)cc23)cc(OC)c1 | n | x | 35.0 | n | n | n
CC(C)(C)OC(=O)NCc1ccc(NC(=O)c2nc[nH]c2C(=O)NCCCCCCNC(=O)c2[nH]cnc2C(=O)Nc2ccc(CNC(=O)OC(C)(C)C)cc2)cc1 | n | x | 39.5 | n | n | n
COCCn1c(Cc2ccccc2)nnc1SCC(=O)Nc1oc(C)c2c(C)n[nH]c(=O)c12 | n | n | n | n | n | x
COC(=O)Cn1c(CN2CCN(C(=O)c3ccco3)CC2)nc2c1c(=O)n(C)c(=O)n2C | n | n | n | n | n | x
COc1ccc(CCNC(=O)CC(=O)N/N=C\c2ccc(OCC(N)=O)cc2)cc1OC | x | x | n | x | n | x
COc1ccccc1NC(=S)N1CC(C)(C)C1=O | n | n | n | n | n | x
Cc1ccc(-c2cc(-c3ccc(F)cc3)nc(N)c2C#N)o1 | n | n | n | n | n | x
Nc1ccc(-c2nc3ccc(N)cc3[nH]2)cc1 | n | n | 66.1 | n | n | n
COc1ccccc1NS(=O)(=O)c1cc(NC(=O)Nc2cccc(C)c2)ccc1N1CCCCC1 | n | n | 30.5 | n | n | n
CCCS(=O)(=O)NC(=O)C1(C)CCCN(C(=O)c2ccc(C#N)cc2)C1 (stereo not given) | x | x | n | x | n | x
N=c1c(S(=O)(=O)c2ccc(Br)cc2)cc2c(=O)n3ccccc3nc2n1Cc1ccccc1 | n | n | 31.6 | n | n | n
COc1ccc(/C=C2\N=C(C)OC2=O)cc1[N+](=O)[O-] | n | n | n | n | n | x
